According to the supplement of paper PMC10849652:
Targets with a hit are over-represented here; the source holds about 7,900 in all. About 0.6% of all pairs of compound and target were hits.

Assays:
Test in all cases: log2 fold change, soluble protein after heating vs DMSO (PISA); higher = thermal stabilisation; K562 cells, 10 uM, 30 min; active = over 0.2 and 3.5 SD of the protein, either way, in both replicates (recomputed)
[1] = compound: COC1=CC=C(C=C1)CN2C=CC3=C2C=C(C=C3)C(=O)NO
Outline: (§1)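 Values are thermal stability changes relative to control samples and are taken from duplicates. They are stated as log2 fold changes. Before quantification by TMTpro 16plex LC-MS/MS with equalised channel sums, K562 cells at 2×10^6 cells/mL were treated with 10 μM compound for 30 min, heated in aliquots for 3 min across 48°C-58°C, pooled, extracted in PBS with 0.5% NP-40 at 4°C, and centrifuged at 21,000xg for 90 min to give the soluble supernatant.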

filanesib = compound: CON(C)C(=O)N1N=C(c2cc(F)ccc2F)S[C@@]1(CCCN)c1ccccc1 [filanesib]
Outline: as §1

zotarolimus = compound: CO[C@H]1C[C@@H]2CC[C@@H](C)[C@@](O)(O2)C(=O)C(=O)N2CCCC[C@H]2C(=O)O[C@H]([C@H](C)C[C@@H]2CC[C@H](n3cnnn3)[C@H](OC)C2)CC(=O)[C@H](C)/C=C(\C)[C@@H](O)[C@@H](OC)C(=O)[C@H](C)C[C@H](C)/C=C/C=C/C=C/1C [zotarolimus]
Outline: as §1

idasanutlin = compound: COc1cc(C(=O)O)ccc1NC(=O)[C@@H]1N[C@@H](CC(C)(C)C)[C@](C#N)(c2ccc(Cl)cc2F)[C@H]1c1cccc(Cl)c1F [idasanutlin]
Outline: as §1

alisertib = compound: COc1cc(Nc2ncc3c(n2)-c2ccc(Cl)cc2C(c2c(F)cccc2OC)=NC3)ccc1C(=O)O [alisertib]
Outline: as §1

[2] = compound: COc1cc2nc(-c3cc(F)ccc3O)nc(N[C@@H]3CNC[C@H]3C(C)(C)O)c2cc1OC
Outline: as §1

gefitinib = compound: COc1cc2ncnc(Nc3ccc(F)c(Cl)c3)c2cc1OCCCN1CCOCC1 [gefitinib]
Outline: as §1

[3] = compound: COc1cccc2cc(-c3nc([C@H]4CC[C@H](C(=O)O)CC4)n4ncnc(N)c34)[nH]c12
Outline: as §1

lapatinib = compound: CS(=O)(=O)CCNCc1ccc(-c2ccc3ncnc(Nc4ccc(OCc5cccc(F)c5)c(Cl)c4)c3c2)o1 [lapatinib]
Outline: as §1

pictilisib = compound: CS(=O)(=O)N1CCN(Cc2cc3nc(-c4cccc5[nH]ncc45)nc(N4CCOCC4)c3s2)CC1 [pictilisib]
Outline: as §1

[4] = compound: CS(=O)(=O)c1ccc(-c2cnc(N)c(C(=O)Nc3ccccc3)n2)cc1
Outline: as §1

crizotinib = compound: C[C@@H](Oc1cc(-c2cnn(C3CCNCC3)c2)cnc1N)c1c(Cl)ccc(F)c1Cl [crizotinib]
Outline: as §1

[5] = compound: C[C@@H]1COCCN1C2=NC(=NC(=C2)C3(CC3)S(=O)(=O)C)C4=C5C=CNC5=CC=C4
Outline: as §1

[6] = compound: C[C@H](C1=CC=C(C=C1)C(=O)NC2=C3C=CNC3=NC=C2)N
Outline: as §1

duvelisib = compound: C[C@H](Nc1ncnc2nc[nH]c12)c1cc2cccc(Cl)c2c(=O)n1-c1ccccc1 [duvelisib]
Outline: as §1

gandotinib = compound: Cc1cc(Nc2cc(CN3CCOCC3)c3nc(C)c(Cc4ccc(Cl)cc4F)n3n2)n[nH]1 [gandotinib]
Outline: as §1

tozasertib = compound: Cc1cc(Nc2cc(N3CCN(C)CC3)nc(Sc3ccc(NC(=O)C4CC4)cc3)n2)n[nH]1 [tozasertib]
Outline: as §1

[7] = compound: Cc1cc(SCc2sc(-c3ccc(C(F)(F)F)cc3)nc2C)ccc1OCC(=O)O
Outline: as §1

doramapimod = compound: Cc1ccc(-n2nc(C(C)(C)C)cc2NC(=O)Nc2ccc(OCCN3CCOCC3)c3ccccc23)cc1 [doramapimod]
Outline: as §1

ispinesib = compound: Cc1ccc(C(=O)N(CCCN)[C@@H](c2nc3cc(Cl)ccc3c(=O)n2Cc2ccccc2)C(C)C)cc1 [ispinesib]
Outline: as §1

Measured: log2 fold change

MRPS5 (UniProt P82675)
inactive: [1] -0.06 | filanesib 0.078 | zotarolimus 0.091 | alisertib 0.021 | [2] 0.015 | gefitinib -0.026 | [3] 0.02 | lapatinib 0.054 | pictilisib -0.026 | [4] 0.123 | crizotinib -0.061 | [5] 0.125 | [6] 0.169 | duvelisib 0.016 | gandotinib -0.08 | tozasertib -0.065 | [7] 0.131 | doramapimod 0.071
active: idasanutlin -0.37 | ispinesib -0.451

NA, A0A0B4J2A0
inactive: [1] 0.084 | filanesib -0.045 | zotarolimus -0.021 | idasanutlin -0.016 | alisertib 0.129 | [2] -0.029 | gefitinib -0.092 | [3] 0.023 | lapatinib -0.026 | pictilisib 0.05 | [4] -0.087 | crizotinib -0.18 | [5] 0.093 | [6] 0.06 | duvelisib 0.071 | gandotinib -0.087 | tozasertib -0.061 | [7] 0.061 | doramapimod -0.049 | ispinesib -0.121

NHLRC2 (UniProt Q8NBF2)
UniProt Q8NBF2, sequence (Q8NBF2 whole entry, looked up): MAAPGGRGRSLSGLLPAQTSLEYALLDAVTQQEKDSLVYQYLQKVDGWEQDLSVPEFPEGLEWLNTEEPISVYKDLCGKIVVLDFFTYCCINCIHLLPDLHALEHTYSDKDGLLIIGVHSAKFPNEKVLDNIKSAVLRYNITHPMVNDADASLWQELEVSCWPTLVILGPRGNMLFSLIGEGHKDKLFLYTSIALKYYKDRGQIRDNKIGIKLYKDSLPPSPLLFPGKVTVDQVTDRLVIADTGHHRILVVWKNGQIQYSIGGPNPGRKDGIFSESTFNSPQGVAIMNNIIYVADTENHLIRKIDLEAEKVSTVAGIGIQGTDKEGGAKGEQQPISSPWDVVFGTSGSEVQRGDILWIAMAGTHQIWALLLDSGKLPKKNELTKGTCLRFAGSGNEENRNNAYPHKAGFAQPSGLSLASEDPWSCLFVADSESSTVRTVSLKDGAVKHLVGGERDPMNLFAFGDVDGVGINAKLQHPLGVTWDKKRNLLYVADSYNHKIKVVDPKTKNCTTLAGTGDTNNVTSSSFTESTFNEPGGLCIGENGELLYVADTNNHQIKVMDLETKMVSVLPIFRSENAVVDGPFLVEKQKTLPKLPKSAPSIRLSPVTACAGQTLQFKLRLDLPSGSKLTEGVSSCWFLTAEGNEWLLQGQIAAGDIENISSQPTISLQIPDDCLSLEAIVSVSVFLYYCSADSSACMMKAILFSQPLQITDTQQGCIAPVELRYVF
inactive: [1] -0.084 | filanesib -0.062 | zotarolimus -0.001 | idasanutlin -0.061 | alisertib 0.1 | [2] 0.061 | gefitinib -0.011 | [3] 0.123 | lapatinib -0.057 | pictilisib 0.062 | [4] 0.1 | crizotinib -0.127 | [5] 0.165 | [6] -0.011 | duvelisib 0.05 | gandotinib -0.158 | tozasertib -0.105 | [7] 0.044 | doramapimod -0.005 | ispinesib -0.198

MRPS17 (UniProt Q9Y2R5)
active: ispinesib -0.345
inactive: [1] -0.089 | filanesib 0.038 | zotarolimus 0.047 | idasanutlin -0.254 | alisertib -0.043 | [2] -0.025 | gefitinib 0.039 | [3] -0.016 | lapatinib 0.113 | pictilisib 0.035 | [4] 0.038 | crizotinib 0.034 | [5] 0.097 | [6] 0.076 | duvelisib 0.012 | gandotinib -0.06 | tozasertib -0.019 | [7] 0.166 | doramapimod 0.033

NCOR1 (UniProt O75376)
UniProt O75376, sequence (O75376 whole entry, looked up): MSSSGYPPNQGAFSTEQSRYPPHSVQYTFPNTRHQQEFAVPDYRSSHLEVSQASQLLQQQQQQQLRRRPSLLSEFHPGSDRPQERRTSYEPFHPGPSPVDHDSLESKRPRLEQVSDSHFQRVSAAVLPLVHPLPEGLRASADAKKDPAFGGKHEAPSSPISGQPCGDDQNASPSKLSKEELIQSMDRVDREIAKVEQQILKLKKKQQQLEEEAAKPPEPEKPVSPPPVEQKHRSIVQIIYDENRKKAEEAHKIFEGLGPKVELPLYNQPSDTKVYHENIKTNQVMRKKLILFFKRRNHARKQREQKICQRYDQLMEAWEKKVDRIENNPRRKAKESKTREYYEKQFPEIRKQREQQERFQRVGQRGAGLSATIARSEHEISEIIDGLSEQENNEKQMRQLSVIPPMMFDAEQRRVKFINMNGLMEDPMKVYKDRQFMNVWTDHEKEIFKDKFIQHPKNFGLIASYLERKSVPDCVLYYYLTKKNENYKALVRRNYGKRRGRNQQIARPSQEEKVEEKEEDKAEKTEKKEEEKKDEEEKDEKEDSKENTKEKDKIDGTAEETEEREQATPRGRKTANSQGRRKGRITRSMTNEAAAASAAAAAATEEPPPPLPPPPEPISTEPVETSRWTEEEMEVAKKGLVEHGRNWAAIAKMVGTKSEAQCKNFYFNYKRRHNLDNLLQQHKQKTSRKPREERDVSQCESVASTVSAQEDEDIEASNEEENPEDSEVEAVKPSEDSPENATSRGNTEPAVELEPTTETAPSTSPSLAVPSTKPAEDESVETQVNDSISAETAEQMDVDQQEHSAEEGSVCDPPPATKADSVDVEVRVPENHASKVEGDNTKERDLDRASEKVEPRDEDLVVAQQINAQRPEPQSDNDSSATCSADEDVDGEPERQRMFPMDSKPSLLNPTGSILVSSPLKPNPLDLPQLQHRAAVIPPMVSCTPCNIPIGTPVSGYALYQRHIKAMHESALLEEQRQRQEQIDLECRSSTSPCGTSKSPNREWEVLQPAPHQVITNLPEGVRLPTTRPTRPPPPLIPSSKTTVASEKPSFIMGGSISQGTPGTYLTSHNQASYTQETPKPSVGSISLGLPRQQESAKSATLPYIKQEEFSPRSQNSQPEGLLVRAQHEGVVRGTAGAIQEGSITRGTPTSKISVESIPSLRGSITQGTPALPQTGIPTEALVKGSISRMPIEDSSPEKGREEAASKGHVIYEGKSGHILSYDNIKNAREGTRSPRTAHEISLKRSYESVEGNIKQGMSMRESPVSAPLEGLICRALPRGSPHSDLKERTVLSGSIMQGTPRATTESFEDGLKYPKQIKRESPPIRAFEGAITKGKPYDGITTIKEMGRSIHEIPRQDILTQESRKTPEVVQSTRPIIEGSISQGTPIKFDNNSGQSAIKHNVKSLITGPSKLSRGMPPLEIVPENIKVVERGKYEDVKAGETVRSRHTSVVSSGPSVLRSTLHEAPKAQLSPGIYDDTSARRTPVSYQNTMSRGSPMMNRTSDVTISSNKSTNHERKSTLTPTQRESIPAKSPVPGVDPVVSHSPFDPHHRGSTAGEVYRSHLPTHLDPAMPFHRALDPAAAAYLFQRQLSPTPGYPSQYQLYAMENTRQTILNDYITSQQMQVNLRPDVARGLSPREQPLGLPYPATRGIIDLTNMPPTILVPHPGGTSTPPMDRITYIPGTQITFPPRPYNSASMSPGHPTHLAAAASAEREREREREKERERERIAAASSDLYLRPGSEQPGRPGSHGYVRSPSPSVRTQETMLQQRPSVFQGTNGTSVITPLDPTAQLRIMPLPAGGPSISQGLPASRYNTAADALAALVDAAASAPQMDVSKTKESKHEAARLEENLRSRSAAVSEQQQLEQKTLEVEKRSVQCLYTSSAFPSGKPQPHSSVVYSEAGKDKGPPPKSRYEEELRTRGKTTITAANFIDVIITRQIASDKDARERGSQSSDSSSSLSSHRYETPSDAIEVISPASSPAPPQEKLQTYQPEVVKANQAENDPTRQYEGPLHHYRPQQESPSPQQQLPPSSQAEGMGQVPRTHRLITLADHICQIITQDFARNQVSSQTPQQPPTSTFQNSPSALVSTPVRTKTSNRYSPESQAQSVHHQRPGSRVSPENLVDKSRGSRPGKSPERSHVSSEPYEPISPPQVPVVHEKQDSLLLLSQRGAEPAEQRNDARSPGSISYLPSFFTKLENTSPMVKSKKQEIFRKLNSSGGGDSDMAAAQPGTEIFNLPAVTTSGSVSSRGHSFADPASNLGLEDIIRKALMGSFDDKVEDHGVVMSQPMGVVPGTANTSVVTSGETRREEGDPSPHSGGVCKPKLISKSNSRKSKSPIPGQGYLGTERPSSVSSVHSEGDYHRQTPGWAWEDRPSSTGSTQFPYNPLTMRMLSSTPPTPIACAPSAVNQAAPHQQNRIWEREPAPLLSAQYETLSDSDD
inactive: [1] -0.07 | filanesib 0.078 | zotarolimus 0.069 | idasanutlin 0.004 | alisertib -0.086 | [2] 0.128 | gefitinib -0.018 | [3] 0.064 | lapatinib -0.119 | pictilisib 0.135 | [4] -0.078 | crizotinib 0.017 | [5] 0.15 | [6] -0.064 | duvelisib 0.063 | gandotinib -0.007 | tozasertib 0.004 | [7] -0.061 | doramapimod -0.044 | ispinesib 0.004

NCKAP1 isoform 2 (UniProt Q9Y2A7)
inactive: [1] 0.019 | filanesib -0.042 | zotarolimus 0.025 | idasanutlin -0.035 | alisertib 0.067 | [2] 0.008 | gefitinib -0.009 | [3] -0.038 | lapatinib 0.016 | pictilisib -0.049 | [4] -0.021 | crizotinib -0.071 | [5] 0 | [6] -0.08 | duvelisib -0.006 | gandotinib -0.093 | tozasertib -0.017 | [7] 0.031 | doramapimod -0.027 | ispinesib 0.034

NDUFS4 (UniProt O43181)
UniProt O43181, sequence (O43181 whole entry, looked up): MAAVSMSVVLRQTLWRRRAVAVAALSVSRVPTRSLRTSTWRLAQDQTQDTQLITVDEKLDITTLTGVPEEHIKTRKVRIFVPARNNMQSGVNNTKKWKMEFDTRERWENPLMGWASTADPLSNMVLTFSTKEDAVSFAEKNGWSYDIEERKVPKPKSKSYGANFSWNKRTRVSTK
inactive: [1] -0.018 | filanesib -0.019 | zotarolimus -0.022 | idasanutlin 0.035 | alisertib -0.074 | [2] -0.077 | gefitinib -0.008 | [3] 0.036 | lapatinib 0.029 | pictilisib -0.122 | [4] -0.035 | crizotinib -0.089 | [5] -0.027 | [6] 0.086 | duvelisib -0.086 | gandotinib 0.164 | tozasertib -0.098 | [7] -0.058 | doramapimod 0.018 | ispinesib -0.216

NOL11 (UniProt Q9H8H0)
UniProt Q9H8H0, sequence (Q9H8H0 whole entry, looked up): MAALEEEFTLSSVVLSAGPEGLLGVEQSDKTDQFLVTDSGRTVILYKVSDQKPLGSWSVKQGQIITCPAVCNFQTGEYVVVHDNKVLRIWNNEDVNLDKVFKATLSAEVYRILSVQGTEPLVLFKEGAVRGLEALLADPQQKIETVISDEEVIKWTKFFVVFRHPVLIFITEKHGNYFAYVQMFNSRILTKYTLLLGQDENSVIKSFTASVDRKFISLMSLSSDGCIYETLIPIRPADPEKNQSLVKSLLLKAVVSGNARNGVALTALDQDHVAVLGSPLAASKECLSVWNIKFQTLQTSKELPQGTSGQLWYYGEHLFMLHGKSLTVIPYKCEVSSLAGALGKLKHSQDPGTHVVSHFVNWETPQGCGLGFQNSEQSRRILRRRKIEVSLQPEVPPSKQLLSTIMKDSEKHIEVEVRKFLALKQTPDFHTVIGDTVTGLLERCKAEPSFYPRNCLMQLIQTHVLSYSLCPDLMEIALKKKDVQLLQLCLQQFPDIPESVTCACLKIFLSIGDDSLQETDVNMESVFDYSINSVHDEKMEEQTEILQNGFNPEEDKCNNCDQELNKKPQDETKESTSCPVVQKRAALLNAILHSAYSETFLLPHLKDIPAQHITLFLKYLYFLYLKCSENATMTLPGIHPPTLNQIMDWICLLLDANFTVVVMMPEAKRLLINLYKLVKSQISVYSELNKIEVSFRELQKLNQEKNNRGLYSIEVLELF
inactive: [1] -0.029 | filanesib 0 | zotarolimus 0.005 | idasanutlin -0.046 | alisertib -0.017 | [2] 0.067 | gefitinib -0.008 | [3] 0.056 | lapatinib 0.005 | pictilisib 0.025 | [4] -0.036 | crizotinib 0.084 | [5] -0.017 | [6] -0.041 | duvelisib 0.073 | gandotinib -0.061 | tozasertib -0.01 | [7] -0.015 | doramapimod -0.005 | ispinesib 0.097
